RecA splice inh: Mtb RecA intein splicing inhibition. P9WHJ3. cell-free RecA intein splicing, fluorescence. inhibition, % (test concentration not listed). 0.75% of 290,000 active; in the data active means inhibition above about 30%; inconclusive means no clear call, values can overlap the other calls;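 further: 0% = vehicle wells and 100% = reference inhibitor control wells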
Rv3671c inh: inhibitors of M. tuberculosis serine protease Rv3671c; P9WHR9; inhibition, % at 5.96 µM; 0.048% of 320,000 active; in the data active means inhibition above about 38%;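 further: extracellular domain of Rv3671c used as enzyme; 0% = enzyme with DMSO and 100% = no enzyme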
Target sequence (P9WHR9 whole entry, looked up, the tested form may be a part): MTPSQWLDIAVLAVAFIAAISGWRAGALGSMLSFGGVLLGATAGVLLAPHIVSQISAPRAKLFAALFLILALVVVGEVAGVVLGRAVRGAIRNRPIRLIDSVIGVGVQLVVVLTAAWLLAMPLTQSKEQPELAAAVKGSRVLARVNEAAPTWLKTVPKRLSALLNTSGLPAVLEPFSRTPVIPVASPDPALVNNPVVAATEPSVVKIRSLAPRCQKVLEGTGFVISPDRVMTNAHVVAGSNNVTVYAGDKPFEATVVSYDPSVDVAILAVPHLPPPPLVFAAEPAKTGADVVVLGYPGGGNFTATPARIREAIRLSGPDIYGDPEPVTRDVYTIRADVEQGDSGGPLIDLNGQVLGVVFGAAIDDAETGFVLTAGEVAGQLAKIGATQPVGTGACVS
GDH-TPI counter: counter-screen for M. tuberculosis FBA inhibitors: GDH-TPI coupled enzymes; GDH-TPI coupled enzyme counterscreen, NADH absorbance; 1.2% of 360,000 active; inhibition, % at 4.8 µM; in the data active means inhibition above about 30%;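 further: 0% = DMSO wells and 100% = wells lacking the enzyme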
Mtb UGM inh: inhibitors of M. tuberculosis UDP-galactopyranose mutase. 0.06% of 320,000 active. purified UGM, fluorescence polarization probe displacement. inhibition, % at 10 µM. P9WIQ1; in the data active means inhibition above about 10%, passing the limit was not always enough; inconclusive means no clear call, values can overlap the other calls
Mtb bLac sens: beta-lactam sensitization of Mtb H37Rv. AID 434955. inhibition, % at 25 µM. 0.27% of 330,000 active. M. tuberculosis H37Rv growth with meropenem, percent inhibition; call rule not given here;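 further: growth measured after seven days incubation then overnight dye step; 0% = bacteria only wells and 100% = bacteria with antibiotic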
Mtb FBA inh: Mtb fructose-bisphosphate aldolase inhibition; P9WQA3; purified M. tuberculosis FBA, fluorescence read-out; inhibition, % at 1 µM; 2.3% of 360,000 active; AID 588726; in the data active means inhibition above about 27%;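 further: 0% = vehicle and 100% = reference inhibitor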
* hit, by the source's call; u = inconclusive; x = not tested or not shown; + = active, no number. The list is not random: actives were taken first. Their share in the collection is about 4%.

SMILES	RecA splice inh	Rv3671c inh	GDH-TPI counter	Mtb UGM inh	Mtb bLac sens	Mtb FBA inh
N#Cc1c(-c2cccnc2)c2c([nH]c1=O)-c1ccccc1OC2	-449	6	14	0	-4	+
COc1cc(C(=O)N/N=C/c2coc3ccc(Cl)cc3c2=O)ccc1O	23	-9	6	-6	-5	0
Cc1oc(C(C)(C)C)cc1C(=O)N1CCN(C(c2ccccc2)c2ccccc2)CC1	16	-9	8	-1	-1	-4
N#Cc1nc(-c2cccs2)oc1NCC1CCCO1 (stereo not drawn)	-3	2	19	3	4	+
O=[N+]([O-])c1ccc(/C=N\N2CCN(Cc3ccccc3Cl)CC2)cc1	x	x	6	x	x	-4
O=C(Nc1ccccc1)c1nccn1Cc1ccc(F)cc1	3	-6	5	3	-2	-5
CCN(CC)CCCNc1ccc(-c2nnc(-c3ccc(OCC(C)C)cc3)o2)cn1	2	1	24	-2	0	+
CC(=O)Nc1ccc(NC2=C(Cl)C(=O)c3ccccc3C2=O)cc1	7	x	x	x	x	x
Cc1c(Cl)cccc1Nc1ccccc1C(=O)O	6	1	9	0	0	4
CCCCN1C(=O)/C(=C/c2ccc(N(C)C)cc2)C(=O)N(Cc2ccco2)C1=O	3	-31	21	0	1	-1
Cn1c(=O)c2cc(NC(=O)Cc3cccnc3)ccc2n1-c1ccc2ccccc2c1	x	x	8	x	x	3
Cc1c(/C=N/NC(N)=O)c2ccccn2c1C(=O)c1ccncc1	3	-8	56*	3	-6	1
COc1cc(C=O)ccc1OC(=O)Nc1ccccc1	-1	-7	52*	-2	-9	1
Cc1ccc(-c2[nH]nc3c2C(c2ccccc2OC(=O)N2CCOCC2)C(C#N)=C(N)O3)cc1 (stereo not drawn)	x	-15	x	4	-1	x
Cc1ccc2cccc(OCc3nnc(SCC(=O)O)n3C)c2n1	2	8	3	0	-2	5
Cc1noc(/C=C/N(C)C)c1S(=O)(=O)N1CCCC(C(=O)NCc2ccc(Cl)cc2)C1 (stereo not drawn)	x	-26	56*	-1	-5	-3
COc1ccc(OC)c(N2C(=O)C(Cl)=C(N3CCOCC3)C2=O)c1	70*	-1	30	0	73	-6
CCNc1ncnc2c1cnn2C1CCCCO1 (stereo not drawn)	x	x	-5	x	x	0
COc1ccc(NC(=O)NS(=O)(=O)c2ccc(C)cc2)cn1	8	x	17	67*	19	5
COc1cc(/C=N/NC(=O)c2cc(-c3ccccc3)nc3ccccc23)cc(OC)c1O	-1	0	23	0	-1	-4
Cn1c(C(=O)NCCN2CCOCC2)cc2c(=O)n3ccccc3nc21	-484	3	22	0	1	+
CCOc1ccc(C(=O)NCCCN2CCOCC2)cc1OCC	0	-3	2	-1	5	+
Cc1ccccc1-n1nnnc1Sc1nnnn1-c1ccccc1	x	10	8	1	91	1
CC(=O)Oc1ccc(C(=O)Nc2cccc(C(=O)c3cccc(NC(=O)c4ccc(OC(C)=O)cc4)c3)c2)cc1	4	-51	6	-1	98	0
Cn1cccc1CC(=O)N/N=C/c1cccc2ccccc12	3	2	27	0	5	-3
SMILES	RecA splice inh	Rv3671c inh	GDH-TPI counter	Mtb UGM inh	Mtb bLac sens	Mtb FBA inh
CCOC(=O)c1sc(=S)[nH]c1C	x	x	31*	x	x	-3
CCc1noc(C)c1C(=O)NCCN1C(=O)S/C(=C\c2ccc(OC)cc2)C1=O	-2	-3	31*	4	-3	-5
COc1cccc(NC(=O)CN2C(=O)NC(C)(C3CC3)C2=O)c1 (stereo not drawn)	x	2	-1	0	4	4
Cc1cc(C(=O)OCC(=O)NC2CC2)c2ccccc2n1	x	1	6	2	-5	6
CCC(c1nnnn1Cc1ccc(F)cc1)N(CCCO)Cc1cc2cc3c(cc2[nH]c1=O)OCO3 (stereo not drawn)	-2	3	35*	1	-9	13
CNC(=O)N(O)C1N(/N=C/c2ccc(SC)cc2)C(=S)SC1(C)C (stereo not drawn)	-15	0	36*	0	-3	0
CCCn1c(=O)c2[nH]c(-c3ccc(S(=O)(=O)O)cc3)nc2n(CCC)c1=O	x	2	9	3	-2	+
Cc1ccc(CNC(=O)c2ccc(NC(=O)C3=CSCCO3)cc2)cc1	-1	-10	2	-1	-4	1
c1ccc2c(c1)NC1(CCCCCC1)n1c-2nc2ccccc21	-22	3	12	-5	0	161*
COc1cc2oc(=O)ccc2cc1-c1c(OC)ccc2ccc(=O)oc12	x	-2	35*	x	-2	4
Cc1ccc(S(=O)(=O)Nc2ccccc2C(=O)Nc2nc(-c3ccc(F)cc3)cs2)cc1	7	-59	12	x	-7	35*
CC1=C(C#N)c2nc(N)c(C#N)c(C)c2/C1=C\c1ccc(C)cc1	33*	6	x	2	-2	x
Cc1ccc(C(=O)N/N=C\c2ccc(-c3ccc(Cl)c(Cl)c3)o2)cn1	1	-26	63*	-1	92	4
Cc1csc(NC(=O)c2cc(=O)[nH]c3ccc(S(=O)(=O)N4CCOCC4)cc23)n1	-115	1	6	3	-6	46*
CCOC(=O)c1cnc2cc(C)ccn2c1=O	-2	-9	31*	-2	1	124*
Cc1c(C(=O)N/N=C/c2ccc(N3CCOCC3)cc2)nc2ccccn12	x	3	31*	0	-4	1
CCn1c2ccccc2c2cc(NC(=O)c3cccc([N+](=O)[O-])c3)ccc21	1	5	-6	-1	-1	1
Cc1cc(-n2c(=O)c(C#N)cc3c(=O)n4ccccc4nc32)no1	-441	1	11	2	50	+
COc1cc(C(=O)N/C(=C\c2cn(C)c3ccccc23)C(=O)NCCN2CCOCC2)cc(OC)c1OC	0	-5	41*	3	3	-2
COc1cccc(/C=C2\Oc3cc(OCC(=O)N4CCCCC4)ccc3C2=O)c1OC	-4	-16	39*	3	1	-1
Cn1c(SCC(=O)N/N=C/C=C/c2ccco2)nc2ccccc21	3	1	22	-4	2	-2
CN(C)c1ccc(/C=N/NC(=O)c2cc(-c3ccc4c(c3)OCO4)n[nH]2)cc1	4	4	36*	2	x	3
COC(=O)/C(C#N)=C/c1c(N2CCN(c3ccccc3)CC2)nc2c(C)cccn2c1=O	3	x	-1	x	x	-1
CC(C)NC(=O)c1cccc(C(F)(F)F)c1	x	2	-11	0	-6	1

Source: PubChem (several laboratories)
